From PubChem BioAssay
This is a sample that favours compounds with a hit; in the whole collection about 8.1% have one here.
MCF10A rereplic = induces DNA re-replication in MCF 10a normal breast cells; MCF 10A DNA re-replication, Hoechst nuclear intensity, 48 h; Potency, µM (doses to about 46.1 µM), without a hit: at the highest dose activity, positive = re-replication, usual class: activators; 2.9% of 350,000 active; further: % of control where 0% means no effect; nearly all actives have a fitted effect of over 50% in size
KB-3-1 tox = KB-3-1 parental cell cytotoxicity; AID 1347075; Potency, µM (doses to about 46.1 µM), hits mostly cytotoxic; KB-3-1 viability, CellTiter-Glo ATP luminescence, 72 h; 1.4% of 400,000 active; further: on the % scale 0 is the no-effect control and ±100 the full control effect; nearly all actives have a fitted effect of over 60% in size
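Multi-concentration cytotoxicity screen in KB-3-1 cells grown in DMEM lacking phenol red with 10% FBS. After 72 h at 37 °C with compound, ATP-dependent luminescence was recorded.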
KB-V1 cytotox = kills drug-selected multidrug resistant KB-V1 cells; KB-V1 MDR cells viability, CellTiter-Glo, 72 h; Potency, µM (highest dose often 46.1 µM), most hits filed as cytotoxic; 3.4% of 400,000 active; AID 1347076; further: on the % scale 0 is the no-effect control and ±100 the full control effect; nearly all actives have a fitted effect of over 60% in size
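Drug-selected KB-V1 cells, grown in DMEM lacking phenol red with 10% FBS, receive compound titrations; after three days at 37 degrees C, surviving cell ATP is quantified by CellTiter-Glo luminescence and responses normalized and curve-fitted.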
SW480 rereplic = induces DNA re-replication in SW480 colon adenocarcinoma cells; SW480 DNA re-replication, Hoechst DNA content imaging, 48 h; 1.8% of 340,000 active; Potency, µM (top dose mostly 46.1 µM), for the others: at the highest dose re-replication activation, usual class: activators; further: % of control where 0% means no effect; nearly all actives have a fitted effect of over 55% in size
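Compounds, transferred as 23 nL by pin tool, were incubated with cells for 48 hr; DNA content per nucleus was then quantified by Hoechst staining and fluorescence plate imaging.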
ELG1 repair inh = ELG1-dependent DNA repair inhibition; HEK293T ELG1-luciferase reporter, luminescence, 16 h; DNA damage induced by 5-fluorouridine; Potency, µM (titrated, usually from 46.1 µM), for the others: at the top dose activity change, negative = inhibition, actives largely listed as inhibitors; 2.3% of 330,000 active; AID 504467; further: on the % scale 0 is the no-effect control and ±100 the full control effect; nearly all actives have a fitted effect of over 55% in size
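DMSO vehicle served as the neutral condition. Each well held 2,000 cells given 5-fluorouridine plus compound; after 16 hr at 37 °C/5% CO2, ONE-Glo was added and luciferase measured 30 min later.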
Numbers without * were called inactive; i = inactive; ? = inconclusive; . = no result shown; [ ] = remark or other dose. The call rests on the fitted dose curve; in most records, active means well fitted curve in the direction sought with a large enough effect; inconclusive means small, poorly fitted or top-dose-only effect, or another doubt; inactive means no such curve, though single readings can be large; an effect the other way counts as inactive or inconclusive. Potency means the concentration at half of the fitted maximal effect.

SMILES	MCF10A rereplic	KB-3-1 tox	KB-V1 cytotox	SW480 rereplic	ELG1 repair inh
COc1ccc(C(=O)/C=C/c2ccc(O)cc2)c(O)c1CC=C(C)C	23.1µM*	i	i	1.7%	-5.8%
COC(=O)c1c(-c2ccccc2)csc1NC(=O)c1c(-c2ccccc2)noc1C	?	i	5.8µM*	?	?
O=C(COc1cc(F)ccc1[N+](=O)[O-])NCC1CCCO1 (stereo not drawn)	-8.6%	i	?	-8.1%	1.3%
CCOC(=O)CSc1nc2c(sc3ccccc32)c(=O)n1CCCN1CCOCC1	4.8%	i	14.6µM*	-9.2%	?
CC(C)OCCCN(C)C1CCN(S(=O)(=O)c2ccc(-c3cc(C(F)(F)F)no3)s2)CC1	15.0%	16.4µM*	9.2µM*	14.6µM*	-15.1%
C=CCNC(=O)CSc1nc2cc(C(=O)OCC)ccc2n1CC	2.3%	i	i	1.6%	2.3%
Cc1cc(N2CCN(S(=O)(=O)c3ccccc3)CC2)c2ccccc2n1	3.66µM*	i	?	?	?
O=S(=O)(N/N=C1/CC(c2ccccc2)Oc2ccccc21)c1ccc(Br)cc1 (stereo not drawn)	10.3µM*	18.4µM*	23.1µM*	?	-16.3%
CCSc1nc(-c2ccc(OC)cc2)n(-c2nc3ccccc3s2)n1	13.7%	i	11.6µM*	5.2%	-7.7%
CCOc1[nH]c(/N=C/c2ccc(OC)cc2)c(C#N)c1C#N	.	i	i	.	.
COc1cc(C2c3cc(O)c(OC)cc3CC(C(=O)O)C2CO)ccc1O (stereo not drawn)	-36.1%	i	i	-7.1%	.
CN1CCN(CCCNC(=O)c2ccc(/C=C3\Sc4ccccc4N(Cc4ccccc4F)C3=O)cc2)CC1	16.4µM*	i	i	20.6µM*	-8.8%
Cc1ccc(Nc2nc(N)c3ccccc3n2)cc1C	19.7%	i	?	-3.8%	?
COc1ccc(-c2csc(NC(=O)C3CC(=O)N(c4ccc5c(c4)OCCO5)C3)n2)cc1 (stereo not drawn)	22.0%	i	20.6µM*	.	23.1µM*
Cc1cc2nccc(-c3ccncc3)n2n1	0.9%	i	?	-0.7%	13µM*
CCCN(C(=O)Cn1cnc2onc(-c3ccc(F)cc3)c2c1=O)c1cccc(Cl)c1	.	i	?	.	.
O=[N+]([O-])c1ccc(Sc2cc[n+]([O-])c3ccccc23)c([N+](=O)[O-])c1	19.5%	i	?	0.82µM*	?
CC(=O)C1CCC2C3CCC4=CC(=O)CCC4(C)C3(F)C(O)CC12C (stereo not drawn)	16.9%	?	5.17µM*	-9.3%	.
CC(C)N(C(=O)c1sc2cc([N+](=O)[O-])ccc2c1Cl)C(C)C	1.2%	i	20.6µM*	0.9%	-6.2%
CCc1cc(=O)oc2c(C)c(OCC(=O)N3CCC(C(=O)O)CC3)ccc12	-30.7%	i	?	-8.6%	-4.6%
CC(O)CNCc1ccc(-c2ccccc2)cc1 (stereo not drawn)	?	i	i	?	5.2%
CCC(CCNC(=O)c1ccccc1)(CCNC(=O)c1ccccc1)[N+](=O)[O-]	1.8%	i	20.6µM*	-3.2%	.
CN(Cc1ccccc1)S(=O)(=O)c1ccc(Cl)c(C(=O)N2CCOCC2)c1	.	i	?	.	.
COc1cccc(/C=N/Nc2ccc(C(=O)O)cc2)c1O	-1.3%	16.4µM*	?	-8.4%	?
COc1cccc(Oc2cnc(N)nc2-c2ccc(OC)cc2O)c1	6.51µM*	6.51µM*	2.59µM*	7.31µM*	-18.6%
SMILES	MCF10A rereplic	KB-3-1 tox	KB-V1 cytotox	SW480 rereplic	ELG1 repair inh
O=C(CSc1ccccn1)Nc1ccc(NC(=O)CSc2ccccn2)cc1	-2.9%	i	i	4.0%	5.5%
CC(=O)Nc1cc(-c2nc3ccccc3s2)ccc1C	.	i	i	.	.
O=C(O)C1=C(OCc2ccc(F)c(F)c2)C(=O)NCC1	2.0%	i	i	-3.5%	7.8%
Cc1cc2nc(NC(=O)C3(C)CCN(C)C3)[nH]c2cc1C (stereo not drawn)	.	i	i	.	.
O=C(COC(=O)c1cc(Cl)ccc1Cl)Nc1ccc2[nH]c(=O)[nH]c2c1	5.2%	i	i	80.7%	0.2%
O=C(O)c1cn(C2CC2)c2cc(N3CCNCC3)c(F)cc2c1=O	0.5%[20.6 µM]	.	.	-1.1%[20.6 µM]	.
O=C(CSc1nc2ccc(NC(=O)CSc3nnnn3-c3ccccc3)cc2s1)Nc1ccccc1	?	i	i	3.5%	?
O=C(N/N=C1\CC(c2ccccc2)Oc2ccccc21)c1ccc(O)cc1 (stereo not drawn)	?	i	i	5.1%	18.3µM*
Cc1ccc2c(c1)C(=O)C(=O)N2CCCOc1ccccc1C	?	?	i	29.9%	12.2%
Cc1sc2nc(CN(Cc3cccs3)C(=O)NC3CCCCC3)[nH]c(=O)c2c1C	?	?	?	9.0%	9.2µM*
CC1=NN(c2nc3ccccc3[nH]2)C(=O)C1Cc1ccccc1 (stereo not drawn)	?	?	?	2.91µM*	?
CC(=O)NS(=O)(=O)c1cccnc1Nc1ccc(Cl)cc1	-3.9%	i	i	5.8%	5.0%
CN1C(=O)C2(c3ccccc31)N(c1cccc(C(F)(F)F)c1)C(=O)CS2(=O)=O (stereo not drawn)	.	i	?	.	.
CC(=O)N1c2ccc(S(=O)(=O)Nc3ccc(C)c(C)c3)cc2CC1C (stereo not drawn)	.	i	i	.	.
CC(/C=C1\SC(=S)N(NC(=O)c2ccc(C)cc2)C1=O)=C\c1ccccc1	13.7%	i	i	12.4%	-2.9%
Cc1cc(Br)cc(Cl)c1OCC(=O)NC(=O)NCc1ccccc1	18.4µM*	i	i	6.7%	26.9%
COc1ccc(C(=O)/C=C/c2ccc(O)cc2)cc1	16.0%	i	i	16.0%	9.5%
O=C(CC1CC2CCC1C2)N1CCN(S(=O)(=O)c2ccc(F)cc2)CC1 (stereo not drawn)	.	i	?	.	.
COc1ccc(-n2c(N)c(C(=O)NCc3ccco3)c3nc4ccccc4nc32)cc1OC	16.4µM*	i	i	18.4µM*	6.51µM*
CC(=O)c1ccc(Nc2cc(C)nc3c(C)cc(C)cc23)cc1	?	?	?	2.59µM*	?
CSc1ccc(CCNC(=O)c2ccc(CS(=O)(=O)c3ccc(Br)cc3)o2)cc1	.	i	i	.	.
COc1ccc(-c2csc(N(CCc3ccc(OC)c(OC)c3)C(=O)COc3ccccc3)n2)cc1	6.1%	i	3.66µM*	-8.8%	?
COc1ccc(-c2nc3c(c4nnc(SC(C)C(=O)Nc5ccc(C)cc5)n24)COC(C)(C)C3)cc1 (stereo not drawn)	-5.2%	i	i	0.0%	20.6µM*
CCC1(c2ccc(F)cc2)NC(=O)N(CC(=O)NC2CC2)C1=O (stereo not drawn)	1.9%	i	i	-3.4%	?
CCCC1=Nc2cc(C(=O)N3CCC(C)CC3)ccc2Sc2ccc(C)cc21	.	i	i	.	.
